Bioassay records: PubChem BioAssay, National Center for Advancing Translational Sciences (NCATS)
In the library only some 19% were active in any assay of this set; here they are far more common.
HT1080 IDH1KD tx – HT-1080 IDH1 knockdown cell toxicity (counter line); HT-1080 IDH1 knockdown viability, ATP luminescence, 48 h; Potency, µM (series often up to 46.1 µM), usual class: cytotoxic; 360,000 compounds, 2% hits; AID 686971
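Using the IDH1-knockdown HT-1080 line run in the same batch and compound series as the NT line, viability after 48 h at 37 °C was determined by CellTiter-Glo luminescence and expressed as % activity.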
TDP1 cell noCPT – qHTS for Inhibitors of human tyrosyl-DNA phosphodiesterase 1 (TDP1): qHTS in cells in absence of CPT; DT40 Tdp1-/- hTDP1 cells, no CPT, ATP luminescence, 48 h; 420,000 compounds, 15% hits; AID 686978, 2013; Potency, µM (titrated, usually from 46.2 µM), hits mostly inhibitors; further: nearly all actives have a fitted effect of over 55% in size
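No-CPT arm: Tdp1-/-;hTDP1 DT40 cells (400/well) plus compounds, incubated ≥48 hr at 37 °C. Readout CellTiter-Glo luminescence.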
KB-3-1 cytotox – KB-3-1 parental cell cytotoxicity; KB-3-1 viability, CellTiter-Glo ATP luminescence, 72 h; Potency, µM (series often up to 46.1 µM), usual class: cytotoxic; 400,000 compounds, 1.4% hits; AID 1347075; further: nearly all actives have a fitted effect of over 60% in size
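Here the drug-naive KB-3-1 line serves as comparator for MDR sub-line selectivity; cells received compound titrations, 72 h at 37 °C, then CellTiter-Glo readout.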
KB-V1 cytotox – kills drug-selected multidrug resistant KB-V1 cells; KB-V1 MDR cells viability, CellTiter-Glo, 72 h; Potency, µM (titrated, usually from 46.1 µM), hits mostly cytotoxic; 400,000 compounds, 3.4% hits; AID 1347076; further: nearly all actives have a fitted effect of over 60% in size
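Cells of the MDR subline KB-V1 are plated, dosed with compound at multiple concentrations, and incubated 72 h at 37 degrees C; CellTiter-Glo is then added and luminescence read after 10 min.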
TDP1 cell CPT – DT40-hTDP1 cell growth loss with CPT; chicken DT40 Tdp1-/-;hTDP1 cells + 20 nM CPT, ATP luminescence, 48 h; Potency, µM (doses to about 46.2 µM), most hits filed as inhibitors; 420,000 compounds, 12% hits; AID 686979; further: nearly all actives have a fitted effect of over 55% in size
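Chicken DT40 Tdp1-/- cells stably complemented with human TDP1 were seeded at 400 cells/well in medium containing 20 nM camptothecin, exposed to pin-transferred compounds, and grown at 37 °C for at least 48 hr. Viability was read as ATP luminescence.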
HT1080-NT tox – kills 2HG-producing HT-1080-NT fibrosarcoma cells; HT-1080-NT fibrosarcoma viability, CellTiter-Glo ATP luminescence, 48 h; Potency, µM (doses to about 46.1 µM), most hits filed as cytotoxic; 360,000 compounds, 1.6% hits;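 further: NT is the 2HG producing partner of a matched IDH1 knockdown line; nearly all actives have a fitted effect of over 55% in size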
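HT-1080-NT fibrosarcoma cells (2HG-overproducing), 750 cells/well in RPMI with 5% FBS, dosed after 2 h and incubated 48 h at 37C. CellTiter-Glo luminescence normalized to DMSO and no-cell wells; concentration-response curves fitted and classed.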
A number is an active result; – = inactive; ? = inconclusive; · = not tested or not shown; ! = not confirmed by another sample; [ ] = another dose, or the depositor's remark. The call rests on the fitted dose curve; in most records, active means well fitted curve in the direction sought with a large enough effect; inconclusive means small, poorly fitted or top-dose-only effect, or another doubt; inactive means no such curve, though single readings can be large; an effect the other way counts as inactive or inconclusive.

SMILES	HT1080 IDH1KD tx	TDP1 cell noCPT	KB-3-1 cytotox	KB-V1 cytotox	TDP1 cell CPT	HT1080-NT tox
CCCOc1ccc(/C=N/NC(=O)C2CCCN2S(=O)(=O)c2ccc(Cl)cc2)cc1 (configuration not stated)	–[9.24 µM]	?	–	–	16µM	?
Cc1ccc(CNC(=O)c2cccn2-c2nnc(N3CCCCC3)s2)cc1	·	23µM	–	–	21µM	·
COc1ccc(-c2ccc(SCC(=O)NC3CCCC3)nn2)cc1OC	?	–	–	?	–	–
O=C(NCCCO)c1c(O)c2cccc3c2n(c1=O)CCC3	–	–	5.8µM	12µM	?	–
C/C=C/c1ccc(OCc2cc(=O)n3cc(C)ccc3n2)c(OC)c1	–	18µM	–	–	?	–
COc1ccc(Nc2nn3c(=O)c4cc5c(cc4nc3s2)OCO5)c(OC)c1	·	?	–	–	?	·
O=C(CN(CCO)c1ccccc1)Nc1cccc(S(=O)(=O)N2CCCC2)c1	–	?	–	–	18µM	–
O=C(NCC(c1ccco1)N1CCc2ccccc21)c1cccc([N+](=O)[O-])c1 (configuration not stated)	–	20.6µM	–	?	16.4µM	–
Cc1ccc(C2CC(c3cccc(Cl)c3)n3nc(N)nc3N2)cc1 (configuration not stated)	–	18µM	–	–	15µM	–
CC(=O)NC(Cc1c[nH]c2ccccc12)C(=O)N1CCN(S(=O)(=O)c2ccccc2)CC1 (configuration not stated)	–	–	–	–	–	–
CC(=O)c1ccc(NC(=O)c2c3c(nc4ccccc24)C(=O)N(C2CCCCC2)C3)cc1	·	21µM	–	–	21µM	·
O=C(CCC1N=C2c3ccccc3N=C(SCc3ccc(F)cc3)N2C1=O)NCc1ccc(F)cc1 (configuration not stated)	·	?	–	?	?	·
O=C(O)CC(c1ccccc1)c1ccc2c(c1)OCO2 (configuration not stated)	–	–	–	–	–	–
Cc1cc(OCC(=O)Nc2ccc(N3CCN(C(=O)c4ccco4)CC3)cc2)cc(C)c1Cl	–	10µM	–	?	9.2µM	–
CCOC(=O)/C=C1\CC(C(=O)OCC)Oc2ccccc21 (configuration not stated)	–	–	–	–	–	–
Cc1cccc(NC(=O)c2ccccn2)c1C	–	?	–	–	?	–
CCOc1cccc(-c2nnc3sc(COc4ccc(Cl)cc4)nn23)c1	–	?	21µM	?	?	–
COc1ccc(C)cc1-n1nnnc1SCC(=O)NC1CC1	–	–	–	?	–	–
CCNC(=O)c1ccccc1NC(=O)c1cccc(S(=O)(=O)N2CCC(C)CC2)c1	–	15µM	–	16µM	?	–
Nc1nc(NCc2ccccc2Cl)n(-c2ccccc2)n1	–	–	–	–	–	–
CC(C)(C)OC(=O)N(Cc1ccccc1)Cc1ccccc1OCc1ccc(NC(=O)C2CCC2)cc1	–	?	–	?	18µM	–
CCCCCCn1c(SCCC)nc2c1c(=O)[nH]c(=O)n2C	–	10.3µM	–	–	–	–
Cc1cccc(C)c1-n1ncc(C(=O)N2CCN(c3ncccn3)CC2)c1C1CCN(C(=O)OC(C)(C)C)CC1	·	?	–	–	?	·
COCCn1c(=O)[nH]c2cc(C(=O)N3CCN(c4ccc(OC)cc4)CC3)ccc2c1=O	–	?	–	–	–	–
COc1ccc(C2=Nc3ccccc3N(C(=O)c3ccncc3)C2C(=O)NC(C)(C)C)cc1 (configuration not stated)	–	–	–	–	–	–
CC1CCN(S(=O)(=O)c2cccc(C(=O)Nc3nncs3)c2)CC1	–	–	–	?	–	–
Cc1ccc(C(=O)NC(=S)Nc2ccc(CN3CCOCC3)cc2)cc1	–	?	–	–	20.6µM	–
COc1cc(=O)n2c(c1C(=O)N(C)Cc1nonc1C)CCN(CC1CC=CCC1)CC2 (configuration not stated)	·	–	·	·	–	·
